Assay [1] in a line: A CellTox Green Cytotoxicity Assay to monitor cytotoxicity in HepG2 cells - 16 hour (AID 1224876). Further: nearly all actives have a fitted effect of over 45% in size. A digest of the protocol: (§1)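 HepG2, 600 cells/well premixed w/ CellTox Green; 5 h settle, 37 C/5% CO2; pintool cpd add (DMSO); 37 C, 40 h; fluorescence read at 0, 8, 16, 24, 32, 40 h.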
The nature of assay [2]: qHTS RealTime-Glo MT Cell Viability Assay in HepG2 cells - 32 hour (AID 1224877). Further: nearly all actives have a fitted effect of over 55% in size. Summed up:
(§2)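 Real-time, nonlytic viability: 600 HepG2 cells/well mixed with NanoLuc enzyme plus prosubstrate; 5 h settle, compound (DMSO) added by pintool; luminescence monitored over 40 h at 37 C.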
For orientation: qHTS replaces the single test concentration by a dilution series.

Assay [3] is described as follows: A CellTox Green Cytotoxicity Assay to monitor cytotoxicity in HepG2 cells - 24 hour (AID 1224878). Further: nearly all actives have a fitted effect of over 45% in size. Summed up: as §1
Assay [4] can be described thus: A CellTox Green Cytotoxicity Assay to monitor cytotoxicity in HepG2 cells - 40 hour (AID 1224879). Further: nearly all actives have a fitted effect of over 40% in size. A digest of the protocol:
as §1

Assay [5] in a line: qHTS RealTime-Glo MT Cell Viability Assay in HEK293 cells - 0 hour (AID 1224880). Further: top concentration of the series differs between compounds; nearly all actives have a fitted effect of over 45% in size. A digest of the protocol:
(§3)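 Luminescence readout at each listed time point; HEK293, 600 cells/well, RealTime-Glo MT reagent added with cells; compounds pinned (23 nL in DMSO) after 5 h at 37 C; continuous culture at 37 C.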

Assay [6] in a line: A CellTox Green Cytotoxicity Assay to monitor cytotoxicity in HEK293 cells - 32 hour (AID 1224881). Further: nearly all actives have a fitted effect of over 40% in size. A digest of the protocol: (§4)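 Read-out: fluorescence of a cell-impermeant cyanine dye staining DNA of dead cells, proportional to cytotoxicity. HEK293, 600 cells/well with reagent, compound (23 nL DMSO) added after 5 h; reads at 0, 8, 16, 24, 32, 40 h.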
A short description of assay [7]: A CellTox Green Cytotoxicity Assay to monitor cytotoxicity in HepG2 cells - 0 hour (AID 1224882). Further: nearly all actives have a fitted effect of over 35% in size. Summed up:
as §1

The nature of assay [8]: A CellTox Green Cytotoxicity Assay to monitor cytotoxicity in HepG2 cells - 32 hour (AID 1224883). Further: nearly all actives have a fitted effect of over 50% in size. Summed up: as §1
A short description of assay [9]: A CellTox Green Cytotoxicity Assay to monitor cytotoxicity in HEK293 cells - 8 hour (AID 1224884). Further: nearly all actives have a fitted effect of over 35% in size. Summed up:
as §4

Assay [10] in a line: qHTS RealTime-Glo MT Cell Viability Assay in HepG2 cells - 16 hour (AID 1224885). Further: nearly all actives have a fitted effect of over 50% in size. A digest of the protocol: as §2
Assay [11] is described as follows: qHTS RealTime-Glo MT Cell Viability Assay in HEK293 cells - 24 hour (AID 1224886). Further: nearly all actives have a fitted effect of over 50% in size. Further: potency means the concentration at half of the fitted maximal effect. A digest of the protocol:
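Cells + reagent dispensed (600 cells/well, HEK293) → 5 h at 37 C/5% CO2 → 23 nL compound in DMSO pinned → 40 h at 37 C → luminescence read at 0, 8, 16, 24, 32, 40 h.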

Assay [12] in a line: qHTS RealTime-Glo MT Cell Viability Assay in HEK293 cells - 8 hour (AID 1224887). Further: nearly all actives have a fitted effect of over 50% in size. Further: potency means the concentration at half of the fitted maximal effect. A digest of the protocol: as §3
Assay [13] can be described thus: A CellTox Green Cytotoxicity Assay to monitor cytotoxicity in HEK293 cells - 16 hour (AID 1224888). Further: nearly all actives have a fitted effect of over 35% in size. A digest of the protocol:
as §4

Assay [14] can be described thus: qHTS RealTime-Glo MT Cell Viability Assay in HepG2 cells - 0 hour (AID 1224889). Further: nearly all actives have a fitted effect of over 50% in size. A digest of the protocol:
as §2

Assay [15] is described as follows: A CellTox Green Cytotoxicity Assay to monitor cytotoxicity in HepG2 cells - 8 hour (AID 1224890). Further: nearly all actives have a fitted effect of over 45% in size. A digest of the protocol: as §1
Assay [16] can be described thus: qHTS assay to identify small molecule antagonists of the estrogen receptor alpha (ER-alpha) signaling pathway using the BG1 cell line in the presence of 0.1 nM 17-beta-estradiol - cell viability counter screen (AID 1259241). Further: nearly all actives have a fitted effect of over 40% in size. Summed up: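 Cells were plated and left 24 hr, compounds in DMSO were pinned in, 17beta-estradiol was added to 0.1 nM final, and after 22 hr CellTiter-Fluor reagent was added for 30 min before fluorescence was read.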

Assay [17] is described as follows: qHTS assay to identify small molecule antagonists of the androgen receptor (AR) signaling pathway using the MDA cell line in the presence of 0.5 nM R1881 - cell viability counter screen (AID 1259242). Further: nearly all actives have a fitted effect of over 45% in size. Summed up: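 Live-cell protease fluorescence, CellTiter-Fluor, 30 min at 37C. Cells: MDA-kb2, 3,000/well, preincubated 5 hr. Compounds plus 0.5 nM R1881 final, 16 hr, 37C, 0% CO2.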

The target in assay [18] is Estrogen receptor (Homo sapiens) (UniProt P03372). Description: qHTS assay to identify small molecule antagonists of the estrogen receptor alpha (ER-alpha) signaling pathway using the BG1 cell line in the presence of 0.1 nM 17-beta-estradiol (AID 1259244). Further: nearly all actives have a fitted effect of over 50% in size. Further: potency means the concentration at half of the fitted maximal effect. Summed up: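 Luminescence after ONE-Glo (30 min, room temperature) measured ERE-luciferase activity in VM7Luc4E2 cells treated 22 h with compound and 0.1 nM final 17beta-estradiol as stimulator.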

Assay [19] can be described thus: qHTS assay to identify small molecule HDAC inhibitors (AID 1259364). Summed up:
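HCT-116 (wild type), 1,500 cells/well, overnight; compound 2 hr 37C 5% CO2; HDAC-Glo I/II reagent 30 min RT; luminescence readout.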

Assay [20] is described as follows: qHTS assay to identify small molecule phospholipidosis (PLD) inducers (AID 1259344; active means well fitted curve in the direction sought with a large enough effect; an effect the other way counts as inactive or inconclusive). A digest of the protocol:
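Phospholipid accumulation was scored by imaging: fixed, Hoechst-counterstained HepG2 cells stained with LipidTOX Red after 24 h compound exposure at 37 C. Read-outs were pit count and pit intensity per well or per cell, with amiodarone and DMSO controls.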

Unmarked numbers belong to inactive results. Inconclusive results are not listed. The source made the active and inactive calls. Unless noted, the call rests on the fitted dose curve; in most records, active means well fitted curve in the direction sought with a large enough effect in the repeat runs; inconclusive means weak or mixed curves; inactive means no such curve, though single readings can be large; an effect the other way counts as inactive or inconclusive.

The record followed here is PubChem BioAssay (Tox21).

Sequence of Estrogen receptor (Homo sapiens) (P03372 whole entry, looked up): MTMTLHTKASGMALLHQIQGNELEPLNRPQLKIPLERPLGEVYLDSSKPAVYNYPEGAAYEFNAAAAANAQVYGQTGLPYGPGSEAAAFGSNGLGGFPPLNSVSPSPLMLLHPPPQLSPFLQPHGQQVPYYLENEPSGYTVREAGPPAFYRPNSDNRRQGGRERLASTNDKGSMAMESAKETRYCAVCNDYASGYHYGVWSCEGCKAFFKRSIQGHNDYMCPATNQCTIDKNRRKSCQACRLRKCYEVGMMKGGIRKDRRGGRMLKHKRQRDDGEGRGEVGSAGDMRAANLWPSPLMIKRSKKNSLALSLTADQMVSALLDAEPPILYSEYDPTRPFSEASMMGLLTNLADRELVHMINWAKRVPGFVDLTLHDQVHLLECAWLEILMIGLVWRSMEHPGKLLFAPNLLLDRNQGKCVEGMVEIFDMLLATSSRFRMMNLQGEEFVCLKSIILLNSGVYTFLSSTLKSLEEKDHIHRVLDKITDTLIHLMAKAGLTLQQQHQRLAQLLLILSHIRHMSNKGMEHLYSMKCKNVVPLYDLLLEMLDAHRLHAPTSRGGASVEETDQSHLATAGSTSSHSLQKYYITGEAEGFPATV

For `CNC(=O)NC`, the Potency entry in [1], in assay [3], in assay [4], in assay [6], in [7] and in assay [8] was “inactive” throughout. The Potency entry in assay [9], in assay [11], in assay [12], in [13], in [14] and in assay [15] was “inactive” each time. Besides, the Potency entry in assay [16], in assay [17], in [18] and in assay [19] was “inactive” in each case. Besides, the call in assay [2], in assay [5] and in assay [10] was inactive.

With `COc1cccc2sc(N)nc12`, the Potency entry in assay [1], in assay [3], in [4], in assay [6], in assay [7] and in [8] was “inactive” in each case. The Potency entry in [9], in assay [11], in [12], in [13], in assay [14] and in [15] was “inactive” each time. Also, the Potency result in [16], in assay [17] and in [18] was “inactive” each time. In addition, the outcome in assay [2], in [5] and in [10] was inactive.

With `Nc1ccc(S(=O)(=O)NC(=O)c2ccccc2)cc1`, the Potency entry in assay [1], in assay [3], in assay [4], in assay [6], in [7] and in assay [8] was “inactive” throughout. Besides, the Potency entry in [9], in [11], in assay [12], in [13], in assay [14] and in assay [15] was “inactive” throughout. Besides, the Potency result in assay [16], in assay [17] and in [18] was “inactive” in each case. The outcome in assay [2], in [5], in assay [10] and in [20] was inactive.

As to `Cc1nc2n(c(=O)c1CCN1CCC(C(=O)c3ccc(F)cc3)CC1)CCS2`, the Potency entry in assay [1], in assay [3], in [4], in assay [6], in [7] and in assay [8] was “inactive” each time. Besides, the Potency entry in [9], in assay [13], in [14], in assay [15], in [16] and in assay [17] was “inactive” each time. The outcome in [2], in assay [5] and in [10] was inactive. Moreover, the Potency is 5.35 µM (active) in [11], 6.74 µM (active) in assay [12] and 23.7 µM (active) in assay [18].

Take `O=C1CC[C@H](C(=O)N2CCCCC2)N1`: the Potency result in assay [1], in assay [3], in [4], in [6], in [7] and in assay [8] was “inactive” each time. The Potency result in assay [9], in assay [11], in [12], in [13], in assay [14] and in assay [15] was “inactive” each time. The Potency result in assay [16], in [17], in assay [18] and in assay [19] was “inactive” each time. Moreover, the molecule was classed as inactive in [2], in assay [5], in assay [10] and in [20].

Turning to `O=C(Oc1ccccc1C(=O)O)c1ccccc1O`, the Potency entry in [1], in assay [3], in assay [4], in assay [6], in [7] and in assay [8] was “inactive” in each case. Also, the Potency entry in assay [9], in assay [11], in assay [12], in assay [13], in assay [14] and in [15] was “inactive” in each case. Also, the Potency entry in [16], in assay [17], in assay [18] and in assay [19] was “inactive” each time. The molecule was classed as inactive in [2], in [5], in [10] and in assay [20].

Consider `O=P(O)(O)OCC(O)CO` (centres undefined), for which the Potency result in assay [1], in assay [3], in assay [4], in assay [6], in assay [7] and in assay [8] was “inactive” in each case. Besides, the Potency result in [9], in assay [11], in [12], in [13], in assay [14] and in assay [15] was “inactive” throughout. In addition, the Potency result in assay [16], in assay [17], in assay [18] and in assay [19] was “inactive” each time. Moreover, the molecule was called inactive in [2], in assay [5], in assay [10] and in assay [20].
